This note sets out measurements from PubChem BioAssay (EPA / NIEHS).

“And” between values parts separate entries of the source, which are not always exact repeats. Equal values may be shown once. Results filed as inconclusive are left out. Where a structure was tested more than once in an assay, its records may differ in their call. The source made the active and inactive calls. The calls were made as follows, unless noted: active = hit-call score of the fitted dose curve at least 0.9, where 1 is the maximum; inconclusive = response in the unintended direction; inactive = score below 0.9.

One test in a line: CCTE_Shafer_MEA_dev_LDH: CCTE's Lactate Dehydrogenase Assay for Cytotoxicity in the Neural Network Formation Assay, Shafer Lab (AID 2284068).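 Also: exposure for twelve days from plating with re-dosing on DIV 5 and 9.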
Conditions: not given
The method, boiled down: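 Primary rat cortical neurons were plated on PEI/laminin MEA plates and exposed from day 0 for twelve days, with compound renewed at DIV 5 and 9. Cytotoxicity was determined by spectrophotometric LDH assay relative to DMSO.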
In general, AC50 refers to the concentration giving half of the maximal activity seen. In the case of `CC(C)(C)c1ccccc1OP(=O)(Oc1ccccc1)Oc1ccccc1`, the AC50 was 15.5 µM (active) and 26 µM (active).

Turning to `OCC(F)(F)OC(F)(F)C(F)(F)OC(F)(F)C(F)(F)OC(F)(F)F`, the call was inactive.

For `O=P1(N(CCCl)CCCl)NCCCO1` (stereo not given), the AC50 was 11.6 µM (active).

For `CO/N=C(/C(=O)OC)c1ccccc1COc1ccccc1C`, the AC50 was 0.811 µM (active).

Turning to `CCCCC(CC)COC(=O)c1c(Br)c(Br)c(Br)c(Br)c1C(=O)OCC(CC)CCCC` (stereo not given), the outcome was inactive.

On to `OCC(F)(F)OC(F)(F)C(F)(F)OC(F)(F)CO`, for which the compound was called inactive.

`O=P(Oc1ccccc1)(Oc1ccccc1)Oc1ccccc1`: the call was inactive.

For `CCC1(c2ccccc2)C(=O)N=C(O)NC1=O` (stereo not given), the call was inactive.

As to `CCCCC(CC)COP(=O)(Oc1ccccc1)Oc1ccccc1` (stereo not given), the AC50 was 6.12 µM (active).

With `c1ccc(OP(Oc2ccccc2)Oc2ccccc2)cc1`, the compound was classed as inactive.

As to `O=C(O)C(F)(F)C(F)(F)C(=O)O`, the result was inactive.

Turning to `O=C(O)C(F)(OC(F)(F)C(F)(F)C(F)(F)F)C(F)(F)F` (stereo not given), the result was inactive.

As to `CCOP(=S)(OCC)SCSCC`, the AC50 is 33.7 µM (active) and the compound was classed as inactive.

As to `ClC1=C(Cl)C2(Cl)C3C(Cl)C(Cl)CC3C1(Cl)C2(Cl)Cl` (stereo not given), the AC50 is 7.62 µM (active).

Regarding `O=S(=O)(c1ccc(O)cc1)c1ccc(O)cc1`, the compound was classed as inactive.

As for `CCOc1ccc(C(C)(C)COCc2cccc(Oc3ccccc3)c2)cc1`, the AC50 was 15.2 µM (active).

Consider `C=CC(=O)OCC(F)(F)C(F)F`, for which the AC50 is 8.15 µM (active).

As to `O=C(O)C1C(C(=O)O)C2(Cl)C(Cl)=C(Cl)C1(Cl)C2(Cl)Cl` (stereo not given), the compound was classed as inactive.

A further test in a line: CCTE_Shafer_MEA_acute_AB: CCTE's Alamar Blue Assay for Cytotoxicity in the Neural Acute Assay, Shafer Lab (AID 2284069).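 Also: active compounds lower the viability signal compared with DMSO wells.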
Conditions: not given
In short, it runs like this:
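Primary rat cortical neurons on MEA plates, exposed acutely after baseline recording on day 13 or 15 post-plating. Viability by CellTiter Blue resazurin reduction (1:6 reagent dilution), fluorescence 544/590 nm; loss of signal versus DMSO.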
Background: Resazurin is reduced to fluorescent resorufin, in cell work by metabolically active cells.
With `c1ccc2c(c1)Nc1ccccc1S2`, the compound was called inactive.

For the compound `[N-]=[N+]=[N-]`, the compound was called inactive.

For the compound `CC(Cl)(Cl)C(=O)O`, the call was inactive.

With `CCOP(=S)(Oc1ccc([N+](=O)[O-])cc1)c1ccccc1` (stereo not given), the result was inactive.

Turning to `COCCOCCO`, the call was inactive.

On to `ClC(Cl)(Cl)c1ccccc1`, for which the compound was classed as inactive.

On to `CCC1(c2ccccc2)C(=O)N=C(O)NC1=O` (stereo not given), for which the call was inactive.

Turning to `CCC(C)(C)c1ccc(O)cc1`, the compound was called inactive.

`ClC1=C(Cl)C2(Cl)C3C(Cl)C(Cl)CC3C1(Cl)C2(Cl)Cl` (stereo not given): the compound was classed as inactive.

On to `O=C(O)C1C(C(=O)O)C2(Cl)C(Cl)=C(Cl)C1(Cl)C2(Cl)Cl` (stereo not given), for which the compound was classed as inactive.

Another test can be described thus: CCTE_Shafer_MEA_acute_LDH: CCTE's Lactate Dehydrogenase Assay for Cytotoxicity in the Neural Acute Assay, Shafer Lab (AID 2284086).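 Also: active means LDH release rises above DMSO vehicle level.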
Conditions: not given
The method, boiled down: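 Primary rat cortical neurons on 48-well MEA plates, treated on day 13 or 15 post-plating. After the 40-min recording with compound, medium LDH release was read by absorbance at 490 nm. Gain of signal was fitted against DMSO negative control.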
In the case of `CC(C)(C)c1ccccc1OP(=O)(Oc1ccccc1)Oc1ccccc1`, the outcome was inactive.

On to `[N-]=[N+]=[N-]`, for which the call was inactive.

As to `CC(Cl)(Cl)C(=O)O`, the call was inactive.

Turning to `Nc1ccc2ccccc2c1`, the outcome was inactive.

For `CCOP(=S)(Oc1ccc([N+](=O)[O-])cc1)c1ccccc1` (stereo not given), the outcome was inactive.

As to `COCCOCCO`, the result was inactive.

For `ClC(Cl)(Cl)c1ccccc1`, the result was inactive.

As for `CCCCC(CC)COP(=O)(Oc1ccccc1)Oc1ccccc1` (stereo not given), the call was inactive.

With `COP(=O)(CCC(=O)NCO)OC`, the call was inactive.

Regarding `Cc1ccc(N)cc1N`, the call was inactive.

Consider `ClC1=C(Cl)C2(Cl)C3C(Cl)C(Cl)CC3C1(Cl)C2(Cl)Cl` (stereo not given), for which the outcome was inactive.

The nature of a further test: UKN2_HCS_IMR90_neural_migration: University of Konstanz (UKN) Leist Lab Neural Crest Cell Migration Assay in human induced IMR90 Pluripotent Stem Cells (UKN2) (AID 2284204; active = hit-call score of the fitted dose curve at least 0.9, where 1 is the maximum; inactive = score below 0.9). The following applies: actives raise or lower the signal. The method, boiled down: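 iPSC-derived IMR90 neural crest cells on PLO/laminin/fibronectin were seeded around silicone stoppers; after stopper removal, migration in N2-S medium with EGF and FGF ran 24 h before 24 h chemical exposure. Calcein-AM/Hoechst high-content imaging; bidirectional fit versus DMSO.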
Consider `CO/N=C(/C(=O)OC)c1ccccc1COc1ccccc1C`, for which the compound was called inactive.

For `O=C(O)C(F)(OC(F)(F)C(F)(F)C(F)(F)F)C(F)(F)F` (stereo not given), the compound was called inactive.

For the compound `CCOP(=S)(OCC)SCSCC`, the call was inactive.

A short description of another test: IUF_NPC1b_proliferation_BrdU_72hr: Leibniz Research Institute for Environmental Medicine (IUF) 72-hour Neural Progenitor Cell Bromodeoxyuridine (BrdU) Proliferation Assay (NPC1b) (AID 2284207; active = hit-call score of the fitted dose curve at least 0.9, where 1 is the maximum; inactive = score below 0.9).
Conditions: not given
The method, boiled down: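 hNPC spheres (primary, GW 16-19 fetal cortex), single sphere/well, EGF+FGF medium; 72 h compound, no renewal; BrdU pulse last 16 h; luminescent ELISA; activity vs DMSO baseline; growth-factor withdrawal as positive control.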
As for `CC(C)(C)c1ccccc1OP(=O)(Oc1ccccc1)Oc1ccccc1`, the compound was called inactive.

As for `CO/N=C(/C(=O)OC)c1ccccc1COc1ccccc1C`, the AC50 is 23.8 µM (active).

For the compound `O=S1(=O)OCC2C(CO1)C1(Cl)C(Cl)=C(Cl)C2(Cl)C1(Cl)Cl` (stereo not given), the compound was classed as inactive.

For `O=P(Oc1ccccc1)(Oc1ccccc1)Oc1ccccc1`, the call was inactive.

With `CCCCC(CC)COP(=O)(Oc1ccccc1)Oc1ccccc1` (stereo not given), the AC50 is 0.542 µM (active).

As for `O=C(O)C(F)(OC(F)(F)C(F)(F)C(F)(F)F)C(F)(F)F` (stereo not given), the call was inactive.

In the case of `CCCCOCCOP(=O)(OCCOCCCC)OCCOCCCC`, the compound was classed as inactive.

As for `CCOP(=S)(OCC)SCSCC`, the AC50 was 0.761 µM (active).

On to `CCOc1ccc(C(C)(C)COCc2cccc(Oc3ccccc3)c2)cc1`, for which the AC50 is 1.92 µM (active).

The nature of the next test: IUF_NPC1a_proliferation_area_72hr: Leibniz Research Institute for Environmental Medicine (IUF) 72-hour Neural Progenitor Cell Proliferation Area Assay (NPC1a) (AID 2284208; active = hit-call score of the fitted dose curve at least 0.9, where 1 is the maximum; inactive = score below 0.9).
Conditions: not given
In short, it runs like this: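 Single 0.25–0.35 mm human fetal neural progenitor spheres in proliferation medium with EGF and FGF, exposed 72 h from plating without renewal at 37C, pH 7.2-7.6. Sphere area growth measured by automated phase-contrast imaging, relative to DMSO.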
For the compound `CC(C)(C)c1ccccc1OP(=O)(Oc1ccccc1)Oc1ccccc1`, the call was inactive.

On to `CO/N=C(/C(=O)OC)c1ccccc1COc1ccccc1C`, for which the AC50 is 31.6 µM (active).

On to `O=S1(=O)OCC2C(CO1)C1(Cl)C(Cl)=C(Cl)C2(Cl)C1(Cl)Cl` (stereo not given), for which the result was inactive.

Consider `O=P(Oc1ccccc1)(Oc1ccccc1)Oc1ccccc1`, for which the compound was called inactive.

`CCCCC(CC)COP(=O)(Oc1ccccc1)Oc1ccccc1` (stereo not given): the call was inactive.

For the compound `O=C(O)C(F)(OC(F)(F)C(F)(F)C(F)(F)F)C(F)(F)F` (stereo not given), the call was inactive.

Consider `CCCCOCCOP(=O)(OCCOCCCC)OCCOCCCC`, for which the outcome was inactive.

For the compound `CCOP(=S)(OCC)SCSCC`, the compound was classed as inactive.

As for `CCOc1ccc(C(C)(C)COCc2cccc(Oc3ccccc3)c2)cc1`, the result was inactive.

A short description of the next test: IUF_NPC1_viability_72hr: Viability Assessment at 72 hours in the Leibniz Research Institute for Environmental Medicine (IUF) Neural Progenitor Cell Proliferation Assay (NPC1) (AID 2284209; active = hit-call score of the fitted dose curve at least 0.9, where 1 is the maximum; inactive = score below 0.9).
Conditions: not given
In short, it runs like this: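 Human fetal-cortex neural progenitor spheres (0.25–0.35 mm, one per well) grown in EGF/FGF proliferation medium at 37C, pH 7.2-7.6, exposed 72 h without renewal; viability read as alamar blue resazurin-to-resorufin fluorescence relative to DMSO.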
Turning to `CC(C)(C)c1ccccc1OP(=O)(Oc1ccccc1)Oc1ccccc1`, the compound was classed as inactive.

Turning to `CO/N=C(/C(=O)OC)c1ccccc1COc1ccccc1C`, the result was inactive.

With `O=S1(=O)OCC2C(CO1)C1(Cl)C(Cl)=C(Cl)C2(Cl)C1(Cl)Cl` (stereo not given), the compound was classed as inactive.

As to `O=P(Oc1ccccc1)(Oc1ccccc1)Oc1ccccc1`, the compound was called inactive.

In the case of `CCCCC(CC)COP(=O)(Oc1ccccc1)Oc1ccccc1` (stereo not given), the outcome was inactive.

With `O=C(O)C(F)(OC(F)(F)C(F)(F)C(F)(F)F)C(F)(F)F` (stereo not given), the result was inactive.

Turning to `CCCCOCCOP(=O)(OCCOCCCC)OCCOCCCC`, the compound was called inactive.

With `CCOP(=S)(OCC)SCSCC`, the compound was called inactive.

With `CCOc1ccc(C(C)(C)COCc2cccc(Oc3ccccc3)c2)cc1`, the compound was called inactive.
